# DT40 TDP1 no CPT: qHTS for Inhibitors of human tyrosyl-DNA phosphodiesterase 1 (TDP1): qHTS in cells in absence of CPT; DT40 Tdp1-/- hTDP1 cells, no CPT, ATP luminescence, 48 h; Potency, µM (doses to about 46.2 µM), without a hit: top-dose activity change, negative = growth inhibition, most hits filed as inhibitors; actives 15% (n = 420,000); further: nearly all actives have a fitted effect of over 55% in size
#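 A cellular qHTS used chicken DT40 cells lacking endogenous Tdp1 but carrying stably transfected human TDP1. Compounds were applied without camptothecin, and cell growth kinetics were judged by ATP-dependent luminescence after ≥48 hr.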
# KB-3-1 cytotox: kills parental KB-3-1 adenocarcinoma cells; KB-3-1 viability, CellTiter-Glo ATP luminescence, 72 h; Potency, µM (top dose mostly 46.1 µM), usual class: cytotoxic; actives 1.4% (n = 400,000); further: nearly all actives have a fitted effect of over 60% in size
#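 Viability of parental KB-3-1 cells, measured by CellTiter-Glo luminescence, followed a 72 h incubation at 37 °C with pinned compounds in phenol-red-free DMEM containing 10% FBS.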
# HT1080 IDH1KD tx: kills HT-1080 cells with IDH1 knockdown. HT-1080 IDH1 knockdown viability, ATP luminescence, 48 h. Potency, µM (doses to about 46.1 µM), without a hit: at the top dose activity, negative = toxicity, usual class: cytotoxic. actives 2% (n = 360,000). AID 686971;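 further: 0% = DMSO wells and -100% = cell-free medium wells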
#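 Assay cells: HT-1080 with IDH1 knockdown, 750 per well, RPMI/5% FBS. Exposure: 48 h at 37 °C following 2 h pre-incubation. Read: CellTiter-Glo luminescence; fitted concentration-response, curve class assigned.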
# DT40 TDP1 CPT: growth inhibition of DT40 Tdp1-/-;hTDP1 cells with camptothecin (screen for TDP1 inhibitors) | chicken DT40 Tdp1-/-;hTDP1 cells + 20 nM CPT, ATP luminescence, 48 h | Potency, µM (titrated, usually from 46.2 µM), without a hit: at the top dose activity change, negative = growth inhibition, usual class: inhibitors | actives 12% (n = 420,000) | AID 686979; further: nearly all actives have a fitted effect of over 55% in size
#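 Chicken DT40 Tdp1-/- cells complemented with human TDP1, 400 cells/well, exposed to compounds plus 20 nM camptothecin for at least 48 h at 37 C; viability read as ATP content by CellTiter-Glo luminescence.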
# HT1080NT lethal: kills 2HG-producing HT-1080-NT fibrosarcoma cells | HT-1080-NT fibrosarcoma viability, CellTiter-Glo ATP luminescence, 48 h | Potency, µM (highest dose often 46.1 µM), without a hit: at the highest dose activity, negative = less viability, hits mostly cytotoxic | actives 1.6% (n = 360,000) | AID 686970;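 further: NT is the 2HG producing partner of a matched IDH1 knockdown line; 0% = DMSO-treated cells and -100% = media-only wells without cells; nearly all actives have a fitted effect of over 55% in size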
#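 Luminescent CellTiter-Glo readout after 48 hours of compound exposure at 37 degrees C defined viability of HT-1080-NT cells. Activity was normalized to DMSO wells and cell-free media wells; concentration-response curves were fitted and assigned curve classes.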
# KB-V1 cytotox: kills drug-selected multidrug resistant KB-V1 cells; KB-V1 MDR cells viability, CellTiter-Glo, 72 h; actives 3.4% (n = 400,000); AID 1347076; Potency, µM (titrated, usually from 46.1 µM), actives largely listed as cytotoxic; further: nearly all actives have a fitted effect of over 60% in size
#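 Drug-selected KB-V1 cells, grown in DMEM lacking phenol red with 10% FBS, receive compound titrations; after three days at 37 degrees C, surviving cell ATP is quantified by CellTiter-Glo luminescence and responses normalized and curve-fitted.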
# Active calls of the source: *; i = inactive; ? = inconclusive; / = no result shown; [ ] = another dose, or the depositor's remark. An excerpt weighted towards active compounds, which were near 19% of everything screened. The call rests on the fitted dose curve; in most records, active means well fitted curve in the direction sought with a large enough effect; inconclusive means small, poorly fitted or top-dose-only effect, or another doubt; inactive means no such curve, though single readings can be large; an effect the other way counts as inactive or inconclusive. Unless noted, on the % scale 0 is the no-effect control and ±100 the full control effect; potency means the concentration at half of the fitted maximal effect.
SMILES,DT40 TDP1 no CPT,KB-3-1 cytotox,HT1080 IDH1KD tx,DT40 TDP1 CPT,HT1080NT lethal,KB-V1 cytotox
CC(=O)OC[C@@H]1CN(Cc2ccccc2)C[C@H](n2cnc3c(NC4CCC4)ncnc32)O1,?,i,9%,?,3%,i
CC(=O)c1ccc(F)c(-c2cc(C)cc3c2OC(CNC(=O)c2ccnn2C)C3)c1 (stereo not drawn),-25%,/,/,23%[9.04 µM],/,/
O=C(N/N=C/c1c(O)ccc2ccccc12)c1cccnc1,1µM*,?,?,1.2µM*,?,?
COc1ccc(O)c(/C=N/NC(=O)CCC(=O)Nc2cccc(C)c2)c1,21µM*,i,?,21µM*,?,?
O=C(NCCc1nnc2n1CCN(Cc1ccc3c(c1)CCO3)CC2)c1ccco1,-8%,/,/,-5%,/,/
Cc1ccc(-c2nnc(-c3ccc(NC(=O)Cc4cccs4)cc3)o2)cc1,18µM*,i,?,15µM*,?,?
CCOC(=O)COc1ccccc1/C=N\NC(=O)c1cc2c(ccc3ccccc32)o1,?,i,6%,-20%,0%,i
CCN(c1ccc(OC)cc1)S(=O)(=O)c1nnc(NC(=O)c2ccccc2C)s1,-28%,/,/,?,/,/
O=c1c2ccccc2nc(/C=C/c2cccc([N+](=O)[O-])c2)n1CCCO,?,i,?,-28%,-22%,i
CC(=O)Nc1nc2ccc(NC(=O)c3ccco3)cc2s1,18µM*,i,2%,?,2%,i
Cc1ccc(S(=O)(=O)NCC(c2ccco2)N2CCc3ccccc3C2)cc1 (stereo not drawn),?,i,-3%,23µM*,-2%,i
COc1cccc(C(O)c2nc(-c3ccccc3C)cs2)c1 (stereo not drawn),18µM*,i,-22%,?,-7%,i
O=C(NCc1ccccc1Cl)c1ccc(CSCc2ccccc2Cl)o1,21µM*,i,/,16µM*,/,i
CC(C)N1CCN(CC2COc3ccccc3O2)CC1 (stereo not drawn),-9%,i,6%,0%,-5%,i
CCN(C[C@H]1N[C@@](Cc2ccccc2)(C(=O)OC)[C@H]2C(=O)N(Cc3ccccc3)C(=O)[C@@H]12)S(=O)(=O)c1ccc(OC)cc1,?,i,3%,?,2%,i
Oc1ccc(/C=N/N=C/c2ccc(O)c(O)c2)cc1O,18µM*,i,-16%,?,?,i
Cc1ccc(S(=O)(=O)N(C)CCCC(=O)Nc2ccncc2)cc1,13µM*,i,-10%,10µM*,-5%,i
CCOC(=O)Cc1cc(=O)[nH]c(/N=C(\N)Nc2ccc(C)c(C)c2)n1,?,i,0%,?,-6%,?
CC(C)C(NC(=O)OC(C)(C)C)C(=O)NC(CCC(=O)OCc1ccccc1)C(N)=O (stereo not drawn),1%,i,12%,-6%,21%,i
COc1cc(CN2CC(=O)N(c3cccc(Cl)c3C)C2=S)cc(OC)c1OC,?,?,-14%,23µM*,-11%,i
CCn1c(C)nc([N+](=O)[O-])c1Sc1ccc(F)cc1,16µM*,i,-12%,?,-1%,i
COC(=O)c1cc(NS(=O)(=O)c2cc(Br)cc3c2N(C(C)=O)CC3)cc(C(=O)OC)c1,-20%,i,/,-18%,/,i
O=C(CN1CCN(C/C=C/c2ccccc2)CC1)NC(=O)NC1CCCCC1,-12%,i,-7%,2%,-8%,i
CC(C)CC(=O)n1nc(-c2ccco2)nc1NCc1ccc(Cl)cc1,-23%,i,/,?,/,i
Cc1c(Cl)cccc1NC(=S)NCCc1ccccn1,-5%,i,11%,8%,19%,?
SMILES,DT40 TDP1 no CPT,KB-3-1 cytotox,HT1080 IDH1KD tx,DT40 TDP1 CPT,HT1080NT lethal,KB-V1 cytotox
NS(=O)(=O)c1ccc(NC(=O)COC(=O)COc2ccc(Cl)cc2)cc1,-8%,i,0%,23%,-2%,i
CCn1c(=O)cc(SCC(=O)NCc2cccc(Cl)c2)c2ccccc21,9.2µM*,?,/,?,/,?
Cc1c(C(=O)NCc2ccccc2C(F)(F)F)sc(=O)n1Cc1ccc2ccccc2c1,?,i,-13%,?,0%,?
CC(C)c1ccc(NC2CCCN(C(=O)CCn3cnnn3)C2)cc1 (stereo not drawn),-3%,i,-1%,?,-2%,i
Cc1ccc(-c2cnc(C(O)c3ccc(Cl)c(Cl)c3)[nH]2)cc1 (stereo not drawn),15µM*,i,?,?,?,i
CC(=O)Nc1ccc(S(=O)(=O)N(C)S(=O)(=O)c2ccc(F)cc2)cc1,0%,i,?,-5%,6%,16µM*
CC(C)C(=O)N1CCN(c2c(Cl)cccc2[N+](=O)[O-])CC1,?,?,9%,-2%,16%,15µM*
O=C(Nc1ccc([N+](=O)[O-])cc1)OC1CCS(=O)(=O)C1 (stereo not drawn),-22%,i,5%,-16%,8%,i
Cc1ccc(C(=O)N2CCN(c3ccccc3)CC2)cc1C,-17%,i,2%,-10%,-1%,i
Cc1ccccc1OC1CCN(C(=O)C2CCC(=O)N(C3CCCC3)C2)CC1 (stereo not drawn),15µM*,i,-15%,?,?,i
COc1ccc(N2CCN(C(=O)CCCn3c(=S)[nH]c4cc5c(cc4c3=O)OCO5)CC2)cc1,-6%,i,-8%,-20%,0%,i
COc1ccc(-n2c(-c3ccc(Br)cc3)c[n+]3c2CCc2ccccc2-3)cc1,0.92µM*,2.6µM*,16µM*,1.6µM*,?,i
CN1CCN(c2ncnc3ccc(-c4cccnc4)cc23)CC1,?,/,/,16µM*,/,/
CN1CCN(C(=O)CN(C)S(=O)(=O)c2ccc(F)cc2)CC1,25%,i,8%,24%,5%,i
COc1ccc2c(c1)CC(C(=O)Nc1cc(OC)c(OC)c(OC)c1)CO2 (stereo not drawn),?,i,/,?,/,i
O=C1CCCN1CCCNc1nc2c(S(=O)(=O)c3ccccc3)nnn2c2ccc(Cl)cc12,?,?,?,21µM*,?,?
Cc1ccc(NC(=O)Cn2c(=O)ccn(Cc3ccccc3)c2=O)cc1S(=O)(=O)N1CCOCC1,-1%,i,0%,4%,0%,i
CCCN1CNc2c(c(=O)[nH]c(=S)n2CCc2cccc(OC)c2OC)C1,-29%,/,13%,-15%,2%,/

# From PubChem
